Results reported in PubChem BioAssay AID602143 (Vanderbilt Specialized Chemistry Center, 2011).
Calls of active or inactive are those of the source. Cut-off read from the data, not from the text of the source: active = remaining activity below about 50%; inactive = the rest.

molecular target: Phospholipase D2 (Homo sapiens) (UniProt O14939); assay: cellular phospholipase D2 activity inhibition – cell-based, HEK293, single concentration (AID 602143); conditions: HEK293 cellular PLD2 activity, percent of control; stronger effect = lower value;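 note: tested at 200 nM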
Sequence (O14939 whole entry, looked up): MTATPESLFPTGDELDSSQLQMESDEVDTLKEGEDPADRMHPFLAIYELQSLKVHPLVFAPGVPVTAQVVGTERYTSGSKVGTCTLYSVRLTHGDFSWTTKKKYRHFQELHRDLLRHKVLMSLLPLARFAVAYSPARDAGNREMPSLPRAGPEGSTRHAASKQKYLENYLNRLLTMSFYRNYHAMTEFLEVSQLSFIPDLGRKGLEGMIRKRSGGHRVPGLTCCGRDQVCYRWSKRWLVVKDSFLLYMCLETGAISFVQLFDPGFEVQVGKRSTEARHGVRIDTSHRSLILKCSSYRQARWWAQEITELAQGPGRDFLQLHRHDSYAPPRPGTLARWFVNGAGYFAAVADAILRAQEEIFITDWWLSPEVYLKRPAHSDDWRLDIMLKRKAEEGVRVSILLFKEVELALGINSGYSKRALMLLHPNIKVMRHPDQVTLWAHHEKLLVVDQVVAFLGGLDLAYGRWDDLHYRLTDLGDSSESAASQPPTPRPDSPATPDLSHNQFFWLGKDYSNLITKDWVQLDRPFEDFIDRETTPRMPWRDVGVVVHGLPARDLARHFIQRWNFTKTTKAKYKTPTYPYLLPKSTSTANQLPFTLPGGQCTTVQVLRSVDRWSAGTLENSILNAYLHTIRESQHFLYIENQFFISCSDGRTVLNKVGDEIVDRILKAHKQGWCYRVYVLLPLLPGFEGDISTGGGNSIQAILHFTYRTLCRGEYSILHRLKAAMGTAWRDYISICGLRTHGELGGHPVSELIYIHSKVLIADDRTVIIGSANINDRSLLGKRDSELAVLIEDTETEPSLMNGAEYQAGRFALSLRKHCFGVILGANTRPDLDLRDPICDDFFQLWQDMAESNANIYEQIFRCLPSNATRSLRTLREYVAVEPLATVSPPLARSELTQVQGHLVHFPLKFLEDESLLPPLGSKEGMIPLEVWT
Sequence (O14939 whole entry, looked up): as above

Compound	remaining activity
O=C(NCCN1CCC2(CC1)C(=O)NCN2c1ccccc1)c1ncc[nH]1	113% (inactive)
Cc1ccccc1C(=O)NCCN1CCC2(CC1)C(=O)NCN2c1cccc(F)c1	115% (inactive)
C[C@H](CN1CCC2(CC1)C(=O)NCN2c1ccccc1)NC(=O)c1ccc(F)cc1	81.7% (inactive)
O=C(c1cnc2ccccc2c1)N1CC(N2CCC3(CC2)C(=O)NCN3c2ccccc2)C1	70% (inactive)
O=C(NCCN1CCC2(CC1)C(=O)NCN2c1ccc(F)c(F)c1)c1cc2cc(F)ccc2[nH]1	10.4% (active)
O=C(NCCN1CCC2(CC1)C(=O)NCN2c1ccc(F)c(F)c1)c1ccc(F)cc1	49.6% (active)
O=C(Cc1ccccc1Br)NCCN1CCC2(CC1)C(=O)NCN2c1cccc(F)c1	117% (inactive)
C[C@H](CN1CCC2(CC1)C(=O)NCN2c1ccccc1)NC(=O)c1cc(Br)c(Br)o1	85.7% (inactive)
O=C(C1CC1c1ccccc1)N1CC(N2CCC3(CC2)C(=O)NCN3c2ccccc2)C1 (stereo not given)	82.9% (inactive)
O=C(NCCN1CCC2(CC1)C(=O)NCN2c1ccccc1)c1cccc(Cl)n1	52.9% (inactive)
Nc1cccc(Cl)c1C(=O)NCCN1CCC2(CC1)C(=O)NCN2c1ccccc1	100% (inactive)
O=C(NCCN1CCC2(CC1)C(=O)NCN2c1ccccc1)C1(c2ccccc2)CCC1	87.6% (inactive)
C[C@@H](CN1CCC2(CC1)C(=O)NCN2c1ccccc1)NC(=O)[C@@H]1C[C@H]1c1ccccc1	75.9% (inactive)
O=C(NCCN1CCC2(CC1)C(=O)NCN2c1ccccc1)c1cc(=O)c2cc(Br)ccc2o1	122% (inactive)
C[C@@H](CN1CCC2(CC1)C(=O)N(Cc1ccccc1)c1ccccc12)NC(=O)c1ccc2ccccc2c1	71.6% (inactive)
O=C(NCCN1CCC2(CC1)C(=O)NCN2c1ccccc1)c1cc2ccccc2s1	10.3% (active)
O=C(NCCN1CCC2(CC1)C(=O)NCN2c1ccccc1)c1ccncn1	93.7% (inactive)
NC1(CN2CCC3(CC2)C(=O)NCN3c2ccccc2)CCCC1 (tested in a mixture with another compound)	74.2% (inactive)

Compound	remaining activity
O=C(NCCN1CCC2(CC1)C(=O)NCN2c1ccc(F)cc1)c1cnc2ccccc2c1	24% (active)
O=C1NCN(c2ccccc2)C12CCN(CCN1CCCC1)CC2	84.9% (inactive)
O=C(NCCN1CCC2(CC1)C(=O)NCN2c1cccc(F)c1)c1cc(C(F)(F)F)ccc1C(F)(F)F	87.9% (inactive)
O=C(NCCN1CCC2(CC1)C(=O)NCN2c1ccc(Cl)cc1)c1cc2cc(F)ccc2[nH]1	57% (inactive)
O=C(NCCN1CCC2(CC1)C(=O)NCN2c1ccc(Br)cc1)c1ccc2ccccc2c1	52% (inactive)
O=C(c1cnc2ccccc2c1)N1CCCC1CN1CCC(n2c(=O)[nH]c3ccccc32)CC1 (stereo not given)	54.2% (inactive)
O=C(NCCCN1CCC2(CC1)C(=O)NCN2c1ccccc1)c1ccc2ccccc2c1	98% (inactive)
O=C(c1cnc2ccccc2c1)N1CCC[C@@H]1CN1CCC2(CC1)C(=O)NCN2c1ccccc1	106% (inactive)
O=C(NCCN1CCC2(CC1)C(=O)NCN2c1cccc(F)c1)c1ccc(-c2ccccc2)cc1	101% (inactive)
O=C(NCCCCCCN1CCC2(CC1)C(=O)NCN2c1ccccc1)c1cnc2ccccc2c1	127% (inactive)
O=C(NCCN1CCC2(CC1)C(=O)NCN2c1cccc(F)c1)c1cnc2ccccc2c1	5.53% (active)
CC(C)[C@@H](CN1CCC2(CC1)C(=O)NCN2c1ccccc1)NC(=O)c1cc2ccccc2[nH]1	25.8% (active)
O=C(c1c(F)cccc1F)N(CCN1CCC2(CC1)C(=O)NCN2c1cccc(F)c1)C(=O)c1c(F)cccc1F	88.1% (inactive)
O=C(NCCN1CCC2(CC1)C(=O)NCN2c1ccccc1)c1ccc2c(c1)OCO2	90% (inactive)
O=C(NCCN1CCC2(CC1)C(=O)NCN2c1ccc(Cl)cc1)c1cc2ccccc2[nH]1	48.1% (active)
Cc1cccc(C(=O)N[C@@H](C)CN2CCC3(CC2)C(=O)NCN3c2ccccc2)c1	83.2% (inactive)
O=C(NCCN1CCC2(CC1)C(=O)NCN2c1ccc(F)cc1)c1cc2cc(F)ccc2[nH]1	14.3% (active)
